In PubChem BioAssay (NCI):
The panel holds about 83,000 compounds, 20% with a hit somewhere; the sample as a whole holds those more often.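 96-well plates, one dose, 48 hours. Percent growth reported; active if below 10.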 Calls of active or inactive are those of the source.

Tests used:
Assay in all cases: NCI-60 one-dose screen, 48 h (100 = growth as untreated, 0 = no growth, -100 = all killed)
Settings in all cases: 10 µM unless noted
T-47D breast = tested on: T-47D breast
BT-549 breast = tested on: BT-549 breast
MDA-MB-435 melanoma = tested on: MDA-MB-435 melanoma
MCF7 breast = tested on: MCF7 breast
HCT-116 colon = tested on: HCT-116 colon
HCC-2998 colon = tested on: HCC-2998 colon
KM12 colon = tested on: KM12 colon
SW-620 colon = tested on: SW-620 colon

Measured: growth

Cc1ccc2c(n1)C(=O)C(Cl)=C(Nc1ccc(C(C)C)cc1)C2=O
inactive: BT-549 breast 91.9% | KM12 colon 57.8%
active: T-47D breast -47% | MDA-MB-435 melanoma -81.2% | MCF7 breast -56.3% | HCT-116 colon -70.8% | HCC-2998 colon 3.71%

COC(=O)c1cccc(NC2=CC(=O)C(C)=C(C)C2=O)c1
inactive: T-47D breast 64.4% | BT-549 breast 101% | MDA-MB-435 melanoma 101% | SW-620 colon 104% | HCT-116 colon 66.7% | HCC-2998 colon 110% | KM12 colon 97.1%

C=C(C=O)[C@@H]1CC[C@]2(C(=O)O)CC[C@]3(C)C(CC[C@@H]4[C@@](C)(CCC#N)[C@H](C(=C)C=O)CC[C@]43C)[C@@H]12 (stereo partly drawn)
inactive: T-47D breast 28.1% | BT-549 breast 28.9% | SW-620 colon 10.9% | HCC-2998 colon 108% | KM12 colon 92%
active: MDA-MB-435 melanoma -9.89% | HCT-116 colon -82.8%

CCS(=O)(=O)Nc1ccc(C(=O)CC2(O)C(=O)Nc3ccccc32)cc1 (stereo not drawn)
inactive: T-47D breast 89.1% | BT-549 breast 116% | MDA-MB-435 melanoma 108% | SW-620 colon 103% | HCT-116 colon 104% | HCC-2998 colon 100% | KM12 colon 101%

O=C(/C=C/C=C/c1csc(Br)n1)NO
inactive: T-47D breast 103% | BT-549 breast 98.4% | MDA-MB-435 melanoma 92.6% | SW-620 colon 103% | HCT-116 colon 95.8% | HCC-2998 colon 107% | KM12 colon 93.4%

CN1CCN(c2ccc(Nc3nc(NCCCNS(=O)(=O)c4ccc(Cl)cc4)c4sccc4n3)cc2)CC1
inactive: T-47D breast 11.6% | SW-620 colon 20.7% | KM12 colon 23.3%
active: BT-549 breast -70.2% | MDA-MB-435 melanoma 7.33% | HCT-116 colon 1.81%

O=C1[C@H]2Cc3c([nH]c4ccccc34)[C@H](c3ccc(Br)cc3)N2C(=O)CN1C1CCN(CC2CCCCC2)CC1
inactive: T-47D breast 97.9% | BT-549 breast 96.5% | MDA-MB-435 melanoma 85.1% | MCF7 breast 25.8% | HCT-116 colon 18% | HCC-2998 colon 67.8% | KM12 colon 77%

Cn1cc(-c2cc3ncnc(Nc4ccc(NC(=O)Nc5cc(C(C)(C)C)on5)cc4)c3s2)cn1
inactive: MDA-MB-435 melanoma 17.5% | SW-620 colon 24.4% | MCF7 breast 18.5% | HCT-116 colon 12.7% | HCC-2998 colon 74.1% | KM12 colon 15.7%
active: T-47D breast 1.81%

Clc1ccc2[nH]cc(-c3cncn3CCc3ccc4c(c3)OCO4)c2c1
inactive: T-47D breast 37.8% | MDA-MB-435 melanoma 71.3% | SW-620 colon 79.5% | MCF7 breast 63% | HCT-116 colon 63.2% | HCC-2998 colon 89.9% | KM12 colon 74.6%

Cn1ncc2ncc(-c3ccc4ncc(C#N)c(N5CCc6cc(F)c(Cl)cc65)c4c3)cc21
inactive: MDA-MB-435 melanoma 27.1% | SW-620 colon 54.4% | HCT-116 colon 53.1% | HCC-2998 colon 46.4% | KM12 colon 52.5%
active: T-47D breast 5.2% | MCF7 breast 9.79%

COc1ccc2[nH]cc(/C=N/Nc3ccnc4cc(Cl)ccc34)c2c1
active: T-47D breast -53.6% | MDA-MB-435 melanoma -90.8% | MCF7 breast -69.1% | HCT-116 colon -50.5% | HCC-2998 colon -89.4% | KM12 colon -78%

CN1CCN(CC#CCn2c3c(c4ccccc42)C[C@]2(C)[C@H]4CC=C5[C@@H]6CC(C)(C)CC[C@]6(C(=O)N6CCOCC6)CC[C@@]5(C)[C@]4(C)CC[C@H]2C3(C)C)CC1
active: MCF7 breast -3.42%
inactive: T-47D breast 78.7% | MDA-MB-435 melanoma 82.7% | SW-620 colon 11.6% | HCT-116 colon 22% | HCC-2998 colon 85.4% | KM12 colon 66%

CSc1ccc(/C(=N/N=C(N)N)c2ccc(F)cc2)cc1
active: MCF7 breast 5.11% | HCT-116 colon 6.25% | HCC-2998 colon -14.1% | KM12 colon 9.6%
inactive: T-47D breast 58.1% | MDA-MB-435 melanoma 10.6% | SW-620 colon 22.2%

Nc1cc(C(=O)N/N=C\c2ccc(OC(F)F)c(OC3CCCC3)c2)nn1CC(O)c1ccccc1 (stereo not drawn)
inactive: T-47D breast 83.6% | MDA-MB-435 melanoma 103% | MCF7 breast 89% | HCT-116 colon 103% | HCC-2998 colon 114% | KM12 colon 95.6%

Cc1ccc2c(n1)C(=O)C(Cl)=C(Nc1ccc(C)c(C)c1)C2=O
active: T-47D breast 3.29% | MDA-MB-435 melanoma -82.6% | MCF7 breast -60.5%
inactive: SW-620 colon 33.5% | HCT-116 colon 12.2% | HCC-2998 colon 57.6% | KM12 colon 51.9%

O=C1/C(=C/C=C/c2ccco2)SC(=S)N1Cc1ccccc1
inactive: T-47D breast 75.6% | MDA-MB-435 melanoma 92.7% | SW-620 colon 94.2% | MCF7 breast 28.4% | HCT-116 colon 91% | HCC-2998 colon 99.7% | KM12 colon 78.6%

Cn1cc(-c2nn3cc(-c4ccncc4)nc3s2)c2cc(F)ccc21
inactive: T-47D breast 41.4% | MDA-MB-435 melanoma 83.2% | SW-620 colon 68.9% | HCT-116 colon 45.7% | HCC-2998 colon 91.4% | KM12 colon 81.8%

C(=N\Nc1nc(N/N=C/c2ccc3c(c2)OCO3)nc(N2CCCCC2)n1)/c1ccc2c(c1)OCO2
inactive: T-47D breast 87.2% | MDA-MB-435 melanoma 98.5% | SW-620 colon 82.4% | MCF7 breast 54.8% | HCT-116 colon 47.9% | HCC-2998 colon 83.8% | KM12 colon 86.2%

O=C(CSc1nc2ccccc2c(=O)n1-c1ccc(S(=O)(=O)Nc2ccc(Cl)nn2)cc1)Nc1ccc(S(=O)(=O)Nc2ccc(Cl)nn2)cc1
inactive: T-47D breast 98.1% | MDA-MB-435 melanoma 99.7% | SW-620 colon 98.4% | MCF7 breast 95.3% | HCT-116 colon 105% | HCC-2998 colon 120% | KM12 colon 99.4%

CCC(=C(c1ccc(OCCN(C)C)cc1)c1ccc(OCCN(C)C)cc1)c1ccc(Cl)cc1
active: T-47D breast -56% | MDA-MB-435 melanoma -88.6% | SW-620 colon -72.4% | MCF7 breast -72.8% | HCT-116 colon -67.7% | HCC-2998 colon -72.4% | KM12 colon -49.1%

N#CC1=C2NCCCNc3oc(nc3C#N)Cc3ccccc3CC(=N1)O2
inactive: T-47D breast 92.6% | MDA-MB-435 melanoma 95.1% | SW-620 colon 50.7% | MCF7 breast 33.8% | HCT-116 colon 23.4% | HCC-2998 colon 114% | KM12 colon 93.6%

N#Cc1c(-c2cccs2)c(C#N)c(=O)n(Cc2nc3ccccc3[nH]2)c1N
inactive: T-47D breast 74.8% | MDA-MB-435 melanoma 110% | SW-620 colon 95.6% | MCF7 breast 66.1% | HCT-116 colon 100% | HCC-2998 colon 116% | KM12 colon 102%

CCCCSC1=C(Cl)CN(c2ccccc2)C1=O
inactive: T-47D breast 85% | MDA-MB-435 melanoma 108% | SW-620 colon 106% | HCT-116 colon 104% | HCC-2998 colon 105% | KM12 colon 93.7%

CCN(CC)S(=O)(=O)c1ccc(-c2nc(C(Cl)Cl)nc3cc(-c4ccc(F)cc4)nn23)cc1
inactive: T-47D breast 28% | MDA-MB-435 melanoma 25.6% | MCF7 breast 19.4% | HCT-116 colon 28.6%
active: HCC-2998 colon 7.38% | KM12 colon 9.84%

Cc1ccc2c(n1)C(=O)C(Cl)=C(Nc1cccc(C)c1C)C2=O
inactive: KM12 colon 26.1%
active: T-47D breast -56.7% | MDA-MB-435 melanoma -86.5% | SW-620 colon -9.92% | MCF7 breast -59.3% | HCT-116 colon -42.9%

CN(C)S(=O)(=O)c1ccc(-c2nc(C(Cl)Cl)nc3cc(-c4ccc(F)cc4)nn23)cc1
inactive: T-47D breast 38% | MCF7 breast 15%
active: MDA-MB-435 melanoma 6.53% | SW-620 colon 4.42% | HCT-116 colon -0.738% | HCC-2998 colon 8.78% | KM12 colon 7.53%

CC(Nc1c(C#N)cnc2ccc(-c3cncc(O)c3)cc12)c1ccccc1 (stereo not drawn)
inactive: MDA-MB-435 melanoma 25.2% | SW-620 colon 10.1% | HCC-2998 colon 19.5%
active: T-47D breast 6.53% | MCF7 breast 0.808% | HCT-116 colon 3.68% | KM12 colon 4.85%

CC(C)(C)c1cc(NC(=O)Nc2ccc(-c3cn4c5c(sc4n3)CCc3c[nH]cc3-5)cc2)no1
inactive: T-47D breast 18.5% | MDA-MB-435 melanoma 26% | SW-620 colon 17.8% | HCT-116 colon 23.2% | HCC-2998 colon 24%
active: MCF7 breast -6.97% | KM12 colon 6.68%

O=C(CSc1nc2ccccc2c(=O)n1-c1ccc(Cl)cc1)N/N=C/c1ccc(Oc2ccc(Cl)cc2)cc1
active: HCT-116 colon -67.8%
inactive: T-47D breast 30.1% | MDA-MB-435 melanoma 25.1% | MCF7 breast 15.5% | KM12 colon 17.4%

Cc1ccc(C(=O)Nc2ccc(CNCCN3CCNCC3)c(C(F)(F)F)c2)cc1C#Cc1cnc2cccnn12
active: T-47D breast 3.12% | MDA-MB-435 melanoma -76.2% | SW-620 colon -11.1% | MCF7 breast -82.9% | HCT-116 colon -58.5% | HCC-2998 colon 3.91% | KM12 colon -45.6%

CCN(CC)c1ccc(/C=N/NC(=O)c2ccc(S(N)(=O)=O)cc2)c(O)c1
active: MCF7 breast 6.43%
inactive: T-47D breast 30.4% | MDA-MB-435 melanoma 31.1% | HCT-116 colon 24.2% | HCC-2998 colon 37.3% | KM12 colon 24.2%

CN1CCN(c2ccc(Nc3nc(NCCCNS(=O)(=O)c4cccc(F)c4)c4sccc4n3)cc2)CC1
inactive: T-47D breast 22.8% | MDA-MB-435 melanoma 14.1% | SW-620 colon 46.5% | MCF7 breast 25.7% | HCT-116 colon 11.1% | HCC-2998 colon 37.9% | KM12 colon 54%

C#Cc1cc(C(=O)Nc2ccc(CNCCN3CCOCC3)c(C(F)(F)F)c2)ccc1C
inactive: T-47D breast 82.1% | MDA-MB-435 melanoma 94.9% | SW-620 colon 97.5% | MCF7 breast 83.5% | HCT-116 colon 90.2% | HCC-2998 colon 102% | KM12 colon 96.2%

Cc1ccc(C(=O)Nc2ccc(CNCCN3CCOCC3)c(C(F)(F)F)c2)cc1C#Cc1cnc2cccnn12
inactive: SW-620 colon 14.1%
active: T-47D breast 4.34% | MDA-MB-435 melanoma -28% | MCF7 breast 6.79% | HCT-116 colon 2.51% | HCC-2998 colon 6.09% | KM12 colon 1.77%
